Laboratory results as given in PubChem BioAssay (Tox21).
“And” between values parts separate entries of the source, which are not always exact repeats. Equal values may be shown once. Records with an inconclusive call do not appear. A call without a number means that no potency is given here. More than one record can exist for a structure, and the calls need not agree. The source made the active and inactive calls. Unless noted, the call rests on the fitted dose curve.

Legend:
[1] = Nuclear factor erythroid 2-related factor 2/antioxidant responsive element (Nrf2/ARE) small molecule agonists: qHTS cell viability counter screen in human keratinocytes (AID 1919968; active means well fitted curve in the direction sought with a large enough effect in the repeat runs; an effect the other way counts as inactive or inconclusive; further: nearly all actives have a fitted effect of over 55% in size; further: potency means the concentration at half of the fitted maximal effect)
Procedure, shortened: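 HaCaT ARE reporter line, 1,500 cells/well; 5 h settle, 37 C/5% CO2; cpd in DMSO pinned; 23 h exposure; CellTiter-Fluor, 1 h; fluorescence.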

[2] = Nuclear factor erythroid 2-related factor 2/antioxidant responsive element (Nrf2/ARE) small molecule agonists: luciferase reporter gene qHTS assay in human keratinocytes (AID 1919969); further: nearly all actives have a fitted effect of over 35% in size
[3] = target: Gonadotropin-releasing hormone receptor (Homo sapiens) (UniProt P30968); assay: Human gonadotropin-releasing hormone receptor (GnRHR) small molecule agonists, calcium flux assay in GnRHR-HEK293 cells (AID 1920063); further: nearly all actives have a fitted effect of over 35% in size
Procedure, shortened: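 GnRHR-HEK293, 1500 cells/well, 18 h 37 C/5% CO2; Ca dye 1 h 37 C; cpd pinned (DMSO), agonist mode; kinetic FL 480/540, 3 min, 1 s reads; 15 conc, n=3.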

[4] = target: KiSS-1 receptor (Homo sapiens) (UniProt Q969F8); assay: Human kisspeptin (KISS1R) small molecule agonists, calcium flux assay in KISS1R-HEK293 cells (AID 1920064; active means well fitted curve in the direction sought with a large enough effect in the repeat runs; an effect the other way counts as inactive or inconclusive)
Procedure, shortened: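 Stable human KISS1R HEK293 line; 18 h plating, 37 C/5% CO2; calcium dye 1 h 37 C; compound pin transfer; kinetic fluorescence Ex/Em 480/540, 3 min.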

[5] = p53 small molecule agonists, cell-based qHTS assay with rat liver microsomes (AID 1963578)
Procedure, shortened: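 Fluorescence from a beta-lactamase reporter under a p53 response element was measured after cells had been incubated 16 h at 37 C with test compound and rat liver microsomes plus NADPH (0.5 mg/mL final each).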

[6] = p53 small molecule agonists, cell-based qHTS assay with human liver microsomes: qHTS cell viability counter screen (AID 1963579); further: nearly all actives have a fitted effect of over 45% in size
Procedure, shortened: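 Seed p53RE-bla cells at 4,000 per well; incubate 5 h at 37 C; add compound, human liver microsomes and NADPH; incubate 16 h at 37 C; add CellTiter-Glo; after 30 min at room temperature, read luminescence.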

[7] = p53 small molecule agonists, cell-based qHTS assay with rat liver microsomes: qHTS cell viability counter screen (AID 1963580); further: nearly all actives have a fitted effect of over 45% in size
Procedure, shortened: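 Intracellular ATP, by CellTiter-Glo luminescence, defines viability. HCT-116 p53RE-bla cells, 4,000 per well, were compound-treated in the presence of rat liver microsomes and NADPH for 16 h at 37 C.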

[8] = p53 small molecule agonists, cell-based qHTS assay: qHTS cell viability counter screen (AID 1963581); further: nearly all actives have a fitted effect of over 45% in size
Procedure, shortened: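 HCT-116 p53RE-bla cells, 4,000/well, plated 5 h before compound pin transfer; 16 h at 37 C; bla substrate 2 h RT; then CellTiter-Glo, 30 min RT, luminescence.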

[9] = p53 small molecule agonists, cell-based qHTS assay (AID 1963582; active means well fitted activation curve with a large enough effect in the signal ratio in the repeat runs, not every such curve was filed as active; the % refers to the signal ratio)
Procedure, shortened: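 Reporter line: p53RE-bla. Pre-incubation 5 h, 37 C, 5% CO2; compound (DMSO, pin tool) 16 h, 37 C; B/G FRET substrate 2 h RT; fluorescence intensity read.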

[10] = target: 5-hydroxytryptamine receptor 2A (Homo sapiens) (UniProt P28223); assay: 5-hydroxytryptamine receptor 2A (HTR2A) small molecule antagonists, cell-based qHTS assay (AID 1963586); further: nearly all actives have a fitted effect of over 45% in size; further: potency means the concentration at half of the fitted maximal effect
Procedure, shortened: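 Antagonist-mode intracellular calcium assay: DOI (4 nM) added after 5 min compound pre-incubation at room temperature to dye-loaded HTR2A-CHO cells. Fluorescence followed for 3 min, sampled every second.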

[11] = target: 5-hydroxytryptamine receptor 2A (Homo sapiens) (UniProt P28223); assay: 5-hydroxytryptamine receptor 2A (HTR2A) small molecule agonists, cell-based qHTS assay (AID 1963587); further: nearly all actives have a fitted effect of over 30% in size
Procedure, shortened: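 Kinetic calcium-flux fluorescence (2 min, 1 sec intervals) after compound addition in agonist mode. HTR2A-CHO cells were cultured 18 h, then dye-loaded 1 h at 37 C.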

[12] = target: Muscarinic acetylcholine receptor M1 (Homo sapiens) (UniProt P11229); assay: Cholinergic receptor muscarinic 1 (CHRM1) small molecule antagonists, cell-based qHTS assay (AID 1963588); further: nearly all actives have a fitted effect of over 40% in size
Procedure, shortened: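 CHRM1-CHO calcium-flux assay, antagonist mode. Cells were seeded 18 h, dye-loaded 1 h at 37 C and given compound for 5 min at RT, then acetylcholine was added at 50nM. FDSS fluorescence was read 3 min; 15 concentrations, three runs.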

[13] = target: Muscarinic acetylcholine receptor M1 (Homo sapiens) (UniProt P11229); assay: Cholinergic receptor muscarinic 1 (CHRM1) small molecule agonists, cell-based qHTS assay (AID 1963589); further: nearly all actives have a fitted effect of over 35% in size
Procedure, shortened: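 Human M1 in stable CHO line; 18 h plating, 1 h dye load 37 C; cpd added (agonist mode); Ca2+ fluorescence kinetic read, 1 s intervals; 15 conc, 3 runs.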

[14] = cAMP Responsive Elements (CRE) small molecule agonists, cell-based qHTS assay (AID 1963590)
Procedure, shortened: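 HEK 293T CRE-bla, 2,000 cells/well, 18 h preincubation 37 C/5% CO2; cpds (DMSO) pinned, 3 h; LiveBLAzer B/G FRET substrate, 2 h RT.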

[15] = cAMP Responsive Elements (CRE) small molecule antagonists, cell-based qHTS assay (AID 1963591; active means well fitted inhibition curve with a large enough effect in the signal ratio in the repeat runs, not every such curve was filed as active; the % refers to the signal ratio)
Procedure, shortened: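 Beta-lactamase reporter read by FRET substrate (LiveBLAzer B/G) after 2 h at room temperature. CRE-bla HEK293T cells had received compound plus 0.25 uM (final) NKH477 for 3 h at 37 °C.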

[16] = target: Beta-2 adrenergic receptor (Homo sapiens) (UniProt P07550); assay: Adrenergic beta2 receptor (ADRB2) small molecule antagonists, cell-based qHTS assay (AID 1963592); further: nearly all actives have a fitted effect of over 50% in size; further: potency means the concentration at half of the fitted maximal effect
Procedure, shortened: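 Cells (CHO, stable ADRB2 overexpression) incubated 18-20hr at 37C; compounds added from DMSO; agonist mix (1nM isoproterenol, 100uM IBMX, 25uM Ro-20-1724) added; 0.5hr RT; d2-cAMP and anti-cAMP-cryptate added; 1hr RT; 665/615 nm read.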

[17] = target: Beta-2 adrenergic receptor (Homo sapiens) (UniProt P07550); assay: Adrenergic beta2 receptor (ADRB2) small molecule agonists, cell-based qHTS assay (AID 1963593);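 further: CHO cells stably overexpressing human ADRB2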
Procedure, shortened: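 CHO cells stably over-expressing ADRB2 were plated overnight at 37C, then dosed with compounds plus a stimulation mix containing 100uM IBMX and 25uM Ro-20-1724 for 0.5hr at room temperature. cAMP was measured by HTRF competition, 1hr.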

[18] = target: D(2) dopamine receptor (Homo sapiens) (UniProt P14416); assay: Dopamine D2 receptor (DRD2) small molecule agonists, cell-based qHTS assay (AID 1963594); further: nearly all actives have a fitted effect of over 35% in size
Procedure, shortened: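 cAMP accumulation in DRD2-HEK293 cells measured by HTRF after 1 h detection; compounds added 10 min before NKH477 (200nM […]) forskolin-analogue stimulation, 30 min at room temperature, with Ro20-1724 present at 0.1 mM final.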

[19] = target: D(2) dopamine receptor (Homo sapiens) (UniProt P14416); assay: Dopamine D2 receptor (DRD2) small molecule antagonists, cell-based qHTS assay (AID 1963595; active means well fitted inhibition curve with a large enough effect in the signal ratio in the repeat runs, with a control signal flat; the % refers to the signal ratio; further: potency means the concentration at half of the fitted maximal effect)
Procedure, shortened: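 HEK293 cells stably expressing DRD2 were preincubated with 0.1 mM Ro20-1724, then with compound for 10 min at room temperature. Cells were stimulated with 200 nM NKH477 plus 12 nM quinpirole for 30 min, and cAMP was read by HTRF.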

[20] = G protein-coupled receptor (GPCR) small molecule agonists, calcium flux assay: HEK293 wild type cell line counter screen (AID 1920065)
Procedure, shortened: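 Kinetic fluorescence at Ex/Em 480/540, recorded every second over 3 min, served as the read-out after compound addition. Each compound was tested at 15 concentrations in triplicate on cells pre-loaded with calcium dye for 1 h.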

Chain of KiSS-1 receptor (Homo sapiens) (Q969F8 whole entry, looked up): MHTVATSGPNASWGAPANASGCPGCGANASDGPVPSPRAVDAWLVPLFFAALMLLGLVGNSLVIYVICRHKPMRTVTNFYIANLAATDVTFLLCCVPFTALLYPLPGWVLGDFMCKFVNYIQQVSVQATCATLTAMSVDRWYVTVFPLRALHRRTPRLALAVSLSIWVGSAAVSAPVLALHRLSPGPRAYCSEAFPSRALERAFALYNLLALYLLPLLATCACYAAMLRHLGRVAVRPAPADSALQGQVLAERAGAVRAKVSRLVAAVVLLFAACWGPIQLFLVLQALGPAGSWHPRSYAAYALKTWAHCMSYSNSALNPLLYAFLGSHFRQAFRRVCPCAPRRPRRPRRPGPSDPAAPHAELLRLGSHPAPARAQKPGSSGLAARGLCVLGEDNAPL
Chain of D(2) dopamine receptor (Homo sapiens) (P14416 whole entry, looked up): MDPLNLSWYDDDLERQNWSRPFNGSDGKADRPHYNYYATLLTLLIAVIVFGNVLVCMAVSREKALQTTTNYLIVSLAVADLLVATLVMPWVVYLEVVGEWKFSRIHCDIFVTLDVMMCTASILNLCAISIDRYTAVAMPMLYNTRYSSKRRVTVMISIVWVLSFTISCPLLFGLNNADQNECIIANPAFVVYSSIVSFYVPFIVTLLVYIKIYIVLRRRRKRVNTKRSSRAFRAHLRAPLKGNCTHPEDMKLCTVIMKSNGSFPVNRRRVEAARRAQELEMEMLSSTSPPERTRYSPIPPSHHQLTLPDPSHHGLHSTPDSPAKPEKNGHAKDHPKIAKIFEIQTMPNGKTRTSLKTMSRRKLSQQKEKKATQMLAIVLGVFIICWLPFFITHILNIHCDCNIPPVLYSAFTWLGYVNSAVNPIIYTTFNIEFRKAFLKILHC
Chain of Beta-2 adrenergic receptor (Homo sapiens) (P07550 whole entry, looked up): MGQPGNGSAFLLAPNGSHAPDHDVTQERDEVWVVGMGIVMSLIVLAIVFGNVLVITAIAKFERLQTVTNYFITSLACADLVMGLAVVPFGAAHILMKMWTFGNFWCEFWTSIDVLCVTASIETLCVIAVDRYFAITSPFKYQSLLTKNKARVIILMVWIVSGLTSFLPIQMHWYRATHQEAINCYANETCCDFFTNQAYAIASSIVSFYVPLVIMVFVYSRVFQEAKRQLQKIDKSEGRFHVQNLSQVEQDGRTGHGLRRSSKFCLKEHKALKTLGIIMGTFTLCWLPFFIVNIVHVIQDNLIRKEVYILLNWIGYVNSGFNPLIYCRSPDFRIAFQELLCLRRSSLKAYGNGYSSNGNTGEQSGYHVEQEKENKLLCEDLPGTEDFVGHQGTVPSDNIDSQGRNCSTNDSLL
Chain of Muscarinic acetylcholine receptor M1 (Homo sapiens) (P11229 whole entry, looked up): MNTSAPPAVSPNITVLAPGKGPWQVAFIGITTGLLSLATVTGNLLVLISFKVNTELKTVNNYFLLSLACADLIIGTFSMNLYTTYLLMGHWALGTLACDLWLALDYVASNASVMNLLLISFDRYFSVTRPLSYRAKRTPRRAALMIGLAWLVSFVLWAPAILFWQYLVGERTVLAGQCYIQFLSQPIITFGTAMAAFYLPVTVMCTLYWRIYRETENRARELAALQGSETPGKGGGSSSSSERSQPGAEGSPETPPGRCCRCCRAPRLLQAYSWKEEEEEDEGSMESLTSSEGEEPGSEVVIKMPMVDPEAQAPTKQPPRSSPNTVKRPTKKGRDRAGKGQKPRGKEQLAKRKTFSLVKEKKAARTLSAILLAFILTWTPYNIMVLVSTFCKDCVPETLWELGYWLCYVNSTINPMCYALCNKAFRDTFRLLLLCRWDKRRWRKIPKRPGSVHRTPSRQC
Chain of 5-hydroxytryptamine receptor 2A (Homo sapiens) (P28223 whole entry, looked up): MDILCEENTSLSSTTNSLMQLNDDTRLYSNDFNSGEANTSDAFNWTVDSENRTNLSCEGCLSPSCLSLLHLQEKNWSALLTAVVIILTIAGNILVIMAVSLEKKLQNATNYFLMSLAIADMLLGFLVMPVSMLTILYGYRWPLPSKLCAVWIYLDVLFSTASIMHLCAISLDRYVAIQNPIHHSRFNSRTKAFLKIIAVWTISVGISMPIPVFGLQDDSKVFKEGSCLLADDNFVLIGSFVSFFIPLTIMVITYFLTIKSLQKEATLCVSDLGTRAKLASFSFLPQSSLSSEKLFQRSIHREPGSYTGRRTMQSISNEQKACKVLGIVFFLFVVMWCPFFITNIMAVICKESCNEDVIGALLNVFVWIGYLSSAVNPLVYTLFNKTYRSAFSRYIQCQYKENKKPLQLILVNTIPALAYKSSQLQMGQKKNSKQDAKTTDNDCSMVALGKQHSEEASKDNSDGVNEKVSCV
Chain of Gonadotropin-releasing hormone receptor (Homo sapiens) (P30968 whole entry, looked up): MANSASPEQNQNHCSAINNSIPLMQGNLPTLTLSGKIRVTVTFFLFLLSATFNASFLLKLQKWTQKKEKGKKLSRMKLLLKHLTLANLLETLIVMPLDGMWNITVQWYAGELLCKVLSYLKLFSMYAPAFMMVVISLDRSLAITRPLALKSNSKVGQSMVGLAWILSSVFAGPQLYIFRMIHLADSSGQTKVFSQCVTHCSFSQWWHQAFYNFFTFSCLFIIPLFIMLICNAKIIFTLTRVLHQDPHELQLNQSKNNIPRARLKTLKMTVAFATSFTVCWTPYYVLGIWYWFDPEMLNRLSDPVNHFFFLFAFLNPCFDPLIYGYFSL

Compound	Potency [1]	Potency [2]	Potency [3]	Potency [4]	Potency [5]	Potency [6]	Potency [7]	Potency [8]	Potency [9]	Potency [10]	Potency [11]	Potency [12]	Potency [13]	Potency [14]	Potency [15]	Potency [16]	Potency [17]	Potency [18]	Potency [19]	Potency [20]
CCC(Cc1c(I)cc(I)c(N)c1I)C(=O)O (stereo unspecified)	inactive	inactive	inactive	inactive	inactive	inactive	inactive	inactive	inactive	inactive and 3.65 µM (active)	inactive	inactive	inactive	inactive	inactive	inactive	inactive	inactive	inactive and 10.6 µM (active)	
Cc1cn([C@H]2C=C[C@@H](CO)O2)c(=O)[nH]c1=O	inactive	inactive	inactive	inactive		inactive	inactive	inactive							inactive		inactive	inactive	inactive	inactive
CC(=O)OC[C@H]1O[C@@](COC(C)=O)(O[C@H]2O[C@H](COC(C)=O)[C@@H](OC(C)=O)[C@H](OC(C)=O)[C@H]2OC(C)=O)[C@@H](OC(C)=O)[C@@H]1OC(C)=O	inactive	inactive	inactive	inactive	inactive	inactive	inactive	inactive	inactive	inactive	inactive		inactive	inactive	inactive	inactive			inactive	
O=C(O)/C=C\C(=O)O	inactive	inactive	inactive	inactive						27.5 µM (active) and 3.75 µM (active) and inactive	inactive	inactive		inactive		inactive	inactive	inactive	inactive	inactive
O=C1C(N(CO)C(=O)NCO)N(CO)C(=O)N1CO (stereo unspecified)	inactive	inactive	inactive	inactive		inactive		inactive	inactive	inactive	inactive	inactive	inactive	inactive	inactive	inactive		inactive	inactive	inactive
COC(=O)[C@H]1[C@H]2C[C@@H]3c4[nH]c5cc(OC)ccc5c4CCN3C[C@H]2C[C@@H](OC(=O)c2cc(OC)c(OC)c(OC)c2)[C@@H]1OC	48.5 µM (active) and inactive	inactive	inactive	inactive		inactive	inactive		inactive							54.4 µM (active) and 19.9 µM (active) and inactive		inactive	inactive	inactive
Brc1ccc(Br)c(Br)c1	inactive	inactive	inactive	inactive	inactive	inactive	inactive	inactive	inactive	inactive	inactive	inactive	inactive	inactive	inactive	inactive		inactive	inactive	
